Bioassay records deposited in PubChem BioAssay by National Center for Advancing Translational Sciences (NCATS).
This is a sample that favours compounds with a hit; in the whole collection about 3.8% have one here.
ATXN2 expr inh = reduces ATXN2 reporter expression in HEK-293 cells. HEK-293 ATXN2-luciferase reporter, luminescence, 24 h. Potency, µM (highest dose often 57 µM), for inactives: at the top dose activity change, negative = inhibition, usual class: inhibitors. actives 0.72% (n = 360,000); further: on the % scale 0 is the no-effect control and ±100 the full control effect; nearly all actives have a fitted effect of over 55% in size
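ATXN2-luciferase reporter cells (luciferase flanked by upstream and downstream ATXN2 gene portions) were treated 24 h at 37 °C with compounds at up to 57 uM. SteadyGlo luminescence gave expression; GF-AFC fluorescence gave viability.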
ATXN viability = reduces viability in counter-screen for ATXN expression inhibitors | AID 651635 | S2 cells (HEK-293 line with an ATXN2-luciferase reporter) viability, CellTiter-Fluor protease fluorescence, 24 h | Potency, µM (titrated, usually from 56.7 µM), actives largely listed as cytotoxic | actives 0.49% (n = 400,000); further: nearly all actives have a fitted effect of over 40% in size
TGFb SMAD3 inh = TGF-b pathway inhibition; HepG2 CAGA-GFP TGF-b/SMAD3 reporter, GFP fluorescence, 18 h; TGF-beta stimulated, 500 pg/mL final; Potency, µM (doses to about 46.1 µM), for inactives: top-dose activity, negative = inhibition, actives largely listed as inhibitors; actives 1.2% (n = 410,000); further: on the % scale 0 is the no-effect control and ±100 the full control effect; nearly all actives have a fitted effect of over 65% in size
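HEPG2 CAGA-GFP, 1000 cells/well; 2 h settle, 37 C; cpd via pin tool; TGF-b 500 pg/mL final; 18 h, 37 C; GFP imaging ex488/em500-530; %Activity normalised to -TGF-b and +DMSO controls; CRC fit, curve class.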
Nrf2 block = Nrf2 pathway inhibition; A549 ARE-Fluc reporter, luciferase luminescence, 18-24 h; Potency, µM (doses to about 46 µM), for the others: at the top dose activity change, negative = inhibition, usual class: inhibitors; actives 2.1% (n = 360,000); further: on the % scale 0 is the no-effect control and ±100 the full control effect; nearly all actives have a fitted effect of over 60% in size
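Cells were seeded and rested 2 h, then exposed to compounds for 18-24 h. CellTiter-Fluor was read first as a viability measure. BugLite was added 15 min before the final luminescent read of ARE-luciferase activity in A549 cells.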
A549 tox = A549 cytotoxicity, counter-screen for Nrf2 inhibitors. A549 ARE-Fluc cells, CellTiter-Fluor viability, 18-24 h. Potency, µM (titrated, usually from 46 µM), for the others: top-dose activity change, negative = cytotoxicity, usual class: inhibitors. actives 0.16% (n = 390,000). AID 504648; further: on the % scale 0 is the no-effect control and ±100 the full control effect
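Cytotoxicity counterscreen: CellTiter-Fluor fluorescence was measured in A549 ARE_Fluc cells after 18-24 h of compound exposure in a concentration series. The subsequent BugLite luminescent read reports ARE-luciferase activity.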
HepG2 tox = kills HepG2 cells in TGF-b inhibitor counter-screen | HepG2 CAGA-GFP viability, ATP luminescence, 18 h | Potency, µM (titrated, usually from 46.1 µM), inactives show top-dose activity change, negative = cytotoxicity, actives largely listed as cytotoxic | actives 0.76% (n = 410,000) | AID 588856
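HepG2 CAGA-GFP cells (1000/well, DMEM with 1% FBS) received compound, then TGF-beta at 500 pg/mL final, and were incubated 18 hours at 37 degrees C. Viability was read by CellTiter-Glo luminescence. Media-only wells were set as complete cell-killing and DMSO as no toxicity.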
* = called active by the depositor; i = inactive; u = inconclusive; x = not tested or not shown; [ ] = dose if it differs, or a comment. The call rests on the fitted dose curve; in most records, active means well fitted curve in the direction sought with a large enough effect; inconclusive means small, poorly fitted or top-dose-only effect, or another doubt; inactive means no such curve, though single readings can be large; an effect the other way counts as inactive or inconclusive. Potency means the concentration at half of the fitted maximal effect.

SMILES	ATXN2 expr inh	ATXN viability	TGFb SMAD3 inh	Nrf2 block	A549 tox	HepG2 tox
COc1ccc(OCCSc2nc3ccccc3c(=O)[nH]2)cc1	-34%	i	4%	4.1µM*	-9%	-13%
CC1(C(=O)NS(=O)(=O)c2ccccc2Cl)CCN1C(=O)C1CCCCC1 (stereo unspecified)	4%	i	-11%	x	x	3%
CCOc1ccc(S(=O)(=O)Nc2ccc3c(c2)n(C)c(=O)n3C)cc1	6%	i	12%	16µM*	2%	-20%
Cn1c(CN2CCCCC2)nc2cc(NC(=O)c3ccccc3Cl)ccc21	3%	i	-45%	4%	4%	-11%
CCOc1cc(C)c(-c2onc(C(F)(F)F)c2-c2csc(C)n2)c(O)c1	u	u	u	u	26µM*	-92%
O=c1[nH][nH]c2c1[C@H](C1CCCC1)O[C@H](CCc1ccccc1)C2	0%	u	x	x	x	x
Cc1ccc(CCNC(=O)CN2C(=O)COc3ccc(S(=O)(=O)N4CCCCCC4)cc32)cc1	x	x	u	-17%	-15%	-28%
NC(Cc1ccc(F)cc1)c1csc(Nc2cc(NCc3ccco3)ncn2)n1 (stereo unspecified)	18µM*	u	u	x	x	-48%
Cc1nc2c(C(=O)NCCc3ccc(Cl)cc3)c[nH]n2c(=O)c1Cc1ccccc1F	-12%	i	13µM*	u	-5%	16µM*
C#CCN(C[C@@H]1[C@@H](OC(=O)NCc2ccccc2F)[C@@H](OC(=O)NCc2ccccc2F)Cn2c(=O)ccc(=O)n21)S(=O)(=O)c1ccc(C)cc1	4µM*	4µM*	11µM*	x	x	13µM*
O=C(CCCNS(=O)(=O)c1ccc(Cl)c(Cl)c1)NCCc1ccccn1	14%	i	2%	-3%	9%	21%
C/C(=N\NC(=O)C(C)n1nc(C)c([N+](=O)[O-])c1C)c1ccccc1O (stereo unspecified)	16µM*	i	u	u	-3%	-20%
O=C(Nc1ccc(C(=O)N2CCOCC2)cc1)c1cccc(Br)c1	-4%	i	-1%	-8%	-17%	-41%
CC(=O)Oc1ccc2ccc3ccc(C(C)=O)cc3c2c1	-2%	i	-12%	8%	7%	-13%
N#Cc1cc(NC(=O)C(=O)O)c(Cl)c(NC(=O)C(=O)O)c1	18%	i	x	x	x	x
N#Cc1ccc(-c2cccs2)nc1SCC(=O)Nc1cccc(C(F)(F)F)c1	-5%	i	u	-4%	-9%	11µM*
COc1cccc(CN2C(=O)c3ccccc3Sc3ccc(C(=O)NCCc4ccc(Cl)cc4)cc32)c1	x	x	-9%	u	0%	-14%
C=CCn1cc(CN2CCC(C(=O)Nc3ccc(Oc4cccnc4)cc3)CC2)c(C)n1	-4%	i	-17%	4%	3%	1%
CCCCn1c(SCc2nc(N)nc(Nc3ccccc3C)n2)nc2ccccc2c1=O	-13%	i	-11%	21µM*	-30%	-17%
CCC(C)N(C(=O)CSc1nnc(C)n1C)C1CCS(=O)(=O)C1 (stereo unspecified)	-10%	i	-14%	1%	-2%	9%
Cc1sc2cc3c(c(C(=O)c4ccccc4)[n+]2c1C)-c1cccc2cccc-3c12	11µM*	u	u	u	u	-2%
O/C(=C\Sc1nnc(Cc2ccccc2)o1)c1ccc(F)cc1	16%	i	-3%	15%	-3%	-10%
CCc1ccc2c(c1)C(=O)C(=O)N2CCS(=O)(=O)c1ccccc1	x	i	u	-14%	0%	-8%
COc1ccccc1NC(=O)Cn1c(C)cc(=O)c2cccc(OC)c21	-11%	u	u	12µM*	-15%	-25%
Cc1c(CCC(=O)O)c(=O)oc2cc3occ(C(C)(C)C)c3cc12	-11%	i	2%	18µM*	-1%	-7%
COCCNC(=O)C1CC(c2ccc(C(F)(F)F)cc2)=NO1 (stereo unspecified)	-5%	i	17%	26%	5%	-13%
CC1(Cc2ccc(OC(F)(F)F)cc2)C(=O)Nc2ccc(OC(F)(F)F)cc21 (stereo unspecified)	u	u	u	x	x	18µM*
